Records with an inconclusive call do not appear. Entries that show only a call come without a potency. Activity calls are given as the source filed them. Calls come from the whole dose curve; as a rule, active = well fitted cell-killing curve with a large enough effect in the repeat runs; inconclusive = weak or mixed curves, or effect the other way; inactive = flat fitted curve, though single readings scatter.

This test is described as follows: cAMP Responsive Elements (CRE) small molecule antagonists, cell-based qHTS assay: qHTS cell viability counter screen (AID 2060913). Note: nearly all actives have a fitted effect of over 40% in size. To be noted: CRE-bla HEK293T viability, CellTiter-Glo luminescence, 5 h; series mostly up to 92.4 µM. In a few lines:
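Steps: cells plated and held 18 hrs at 37 C/5% CO2; compounds and NKH477 (0.25 uM final) added; 3 hrs incubation; reporter substrate read; CellTiter-Glo added to measure cytotoxicity by luminescence.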
As for `Cc1ccc(C)c(N)c1`, the Potency result was “inactive”.
The result for `O=C(OCC1CO1)C1CCCCC1C(=O)OCC1CO1` (stereo not given) reads “inactive”; that for `CCCCCCCCC`, “inactive”; that for `CC1=C(C(=O)O)N2C(=O)[C@@H](NC(=O)[C@H](N)C3=CCC=CC3)[C@H]2SC1`, “inactive”.
The result for `C=CC[N+]1([C@H]2C[C@H]3[C@@H]4CC[C@H]5C[C@H](OC(C)=O)[C@@H](N6CCCCC6)C[C@]5(C)[C@H]4CC[C@]3(C)[C@H]2OC(=O)CC)CCCCC1` reads “inactive”; that for `O=C(CS)Nc1ccccc1`, “inactive”; that for `C#Cc1ccc(-c2ccccc2F)cc1`, “inactive”.
Consider `C[C@]12CC[C@@H]3c4ccc(O)cc4CC[C@H]3[C@@H]1CCC2=O`, for which the Potency entry was “inactive”.
`COc1ccc(OC(F)(F)F)cc1CN[C@H]1CCCN[C@H]1c1ccccc1`: the Potency entry was “inactive”.
Turning to `CCCc1c(OCCCCc2nn[nH]n2)ccc(C(C)=O)c1O`, the Potency result was “inactive”.
As for `NCCCN1CCOCC1`, the Potency entry is “inactive”.
The result for `CCOc1ccc(N=Nc2ccc(/C=C/c3ccc(N=Nc4ccc(OCC)cc4)cc3S(=O)(=O)O)c(S(=O)(=O)O)c2)cc1` reads “inactive”; that for `CCCCN=C(N)N=C(N)N`, “inactive”; that for `CC(CC(=O)O)CC(C)(C)C` (stereo not given), “inactive”.
As for `CCCCCC/C(C=O)=C\c1ccccc1`, the Potency result was “inactive”.
The result for `O=C(O)/C=C/c1cnc[nH]1` reads “inactive”; that for `c1ccc2cc(Nc3ccc(Nc4ccc5ccccc5c4)cc3)ccc2c1`, “inactive”.
Then `COc1nc(C)nc(Cl)c1NC1=NCCN1`, with “inactive”.
Then `N#CCCN(CCO)CCO`, with “inactive”; and `CCN(C(=O)c1cc(C)cc(OC[C@H](C)Nc2ccncc2)c1)C(C)C`, with “inactive”.

The record behind these values is PubChem BioAssay (Tox21).
